Data: ChEMBL document CHEMBL3988442, “University of Dundee, Small-Polar-MMV Screening Library” (2021)

What was measured:
[1] = target: T1, Aspartate--tRNA(Asp/Asn) ligase (Mycobacterium tuberculosis (strain ATCC 25618 / H37Rv)) (UniProt P9WFW3); assay: Assay for Asp RNA synthetase-1 from Mycobacterium tuberculosis; assay type: functional; set-up: scale not given: direction of the effect not stated beside the values; conditions: 30 µM; note: in the data most compounds retested in dose-response had high values
T1 sequence (whole entry): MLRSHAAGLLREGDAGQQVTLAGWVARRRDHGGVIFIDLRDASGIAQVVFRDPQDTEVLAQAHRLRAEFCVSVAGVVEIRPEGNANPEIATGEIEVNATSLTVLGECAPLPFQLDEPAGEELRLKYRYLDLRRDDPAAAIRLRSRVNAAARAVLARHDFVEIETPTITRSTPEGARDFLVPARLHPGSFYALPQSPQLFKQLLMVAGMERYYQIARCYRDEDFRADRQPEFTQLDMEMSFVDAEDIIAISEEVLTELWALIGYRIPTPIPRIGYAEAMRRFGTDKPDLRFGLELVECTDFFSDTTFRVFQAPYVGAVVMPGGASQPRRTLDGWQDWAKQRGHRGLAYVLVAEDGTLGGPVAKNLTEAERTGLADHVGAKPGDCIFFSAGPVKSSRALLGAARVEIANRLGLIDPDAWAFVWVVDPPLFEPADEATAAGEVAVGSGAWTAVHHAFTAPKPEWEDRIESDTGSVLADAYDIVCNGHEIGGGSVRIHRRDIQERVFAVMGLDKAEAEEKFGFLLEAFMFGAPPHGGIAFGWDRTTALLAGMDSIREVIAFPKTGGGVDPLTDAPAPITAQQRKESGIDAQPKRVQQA

[2] = target: Shiga toxin 2 (Escherichia coli O157:H7) (UniProt P09385+P09386); assay: E. coli 0.157:H7 Shiga Toxin SOP - stx2 screening assay; assay type: functional; set-up: scale not given: direction of the effect not stated beside the values; conditions: 30 µM

Compound | Percent Effect [1] [%] | Percent Effect [2] [%]
COCCN(CCc1ccccc1)Cc1nc2c(cnn2C)c(=O)[nH]1 | 1.95 | 29.5
Cc1cnn(CC2CCCCN2CC(=O)Nc2c(C)n[nH]c2C)c1 (stereo not given) | -1.88 | -12.9
CCCS(=O)(=O)Nc1ccc2c(c1)OCC(C)(C)C(=O)N2C | -4.25 | -2.5
CCN1CC(C(=O)N(C)Cc2ccon2)CC1=O (stereo not given) | -0.748 | -14.8
CN1CC(=O)N(c2ccsc2)CC12CCN(S(C)(=O)=O)C2 (stereo not given) | -0.605 | 0.893
Cn1cc(CN2CCC3(CCCN3S(C)(=O)=O)CC2)cn1 | 5.38 | 4.5
CC(=O)N1CCOCC2(CCN(Cc3ccc(C)s3)CC2)C1 | 0.408 | -23.3
CC(Oc1ccccc1C(F)(F)F)C(=O)NCC(N)=O (stereo not given) | -3.56 | 11.5
Cc1ccc(Cl)cc1C(=O)N1CCC2(CC1)c1ccccc1[C@@H](N)[C@@H]2O | -0.814 | -5.92
CN(C)CC1CSCCCN1C(=O)Nc1ccc(C(C)(C)C)cc1 (stereo not given) | 0.656 | 11.6
CCS(=O)(=O)N1Cc2nccn2CC(Cn2nc(C)nc2C)C1 (stereo not given) | 0.776 | 6.38
O=C(NCc1ccccc1F)N1CCC(C2OCCO2)CC1 | -2.61 | -12.8
CNC(=O)C1(c2cnccn2)CCCN1C(=O)c1ccccc1OC (stereo not given) | -4.66 | -21.4
CCn1cc(CN2CCCN(C(=O)C3=NN(C)C(=O)CC3)CC2)cn1 | 0.98 | 10.4
CC(C)(C)c1nnc(CN2CCN(S(C)(=O)=O)CC2)o1 | 1.17 | -26.2
c1cncc(COCc2nnc3n2CCN(Cc2ccoc2)C3)c1 | -0.0297 | -40.3
CNC(=O)C1(c2cnccn2)CCCN1C(=O)c1ccn(C)n1 (stereo not given) | -7.79 | -1.47
COc1ccc(C2CCCN2C(=O)CCNc2ncccn2)cc1 (stereo not given) | 5.17 | -17
Cc1n[nH]c(C2CN(C(=O)c3ccnc(C4CC4)n3)CCO2)n1 (stereo not given) | 1.3 | 28.6
CC(=O)c1cccc(OCCCC(=O)NCC2CCCN2C)c1 (stereo not given) | -2.48 | -4.3
Cc1noc(C(C)C)c1C(=O)NCCCOC(C)C | 2.01 | -6.05
O=C1NCCN1C1CCN(Cc2nc(-c3ccoc3)no2)CC1 | -7.34 | -21.2
CCN(C(=O)CCCOc1ccccc1F)c1ccncc1 | -2.34 | 1.08
Cc1ccn(-c2ccccc2NCc2ncc[nH]2)n1 | -0.604 | -13.8
O=C(NCC1CC1)[C@H]1CC[C@@H]2[C@@H](CCN2Cc2ccoc2)O1 | -5.12 | 0.319
